# Experimental data reported in PubChem BioAssay (NCATS).
# Several values for one entry are separate records, joined by “and”; a condition that tells them apart may be missing. Equal values may be shown once. Inconclusive results are not listed. A number with no mark means an inactive call. Activity calls are given as the source filed them. The call rests on the fitted dose curve; in most records, active means well fitted curve in the direction sought with a large enough effect; inconclusive means small, poorly fitted or top-dose-only effect, or another doubt; inactive means no such curve, though single readings can be large; an effect the other way counts as inactive or inconclusive.
# How the values were obtained:
# [1] = target: Cellular tumor antigen p53 (Homo sapiens) (UniProt P04637); experiment: Primary qHTS for small molecule compounds that upregulate eGFP-tagged delta133p53alpha (in N-terminal) cells. (AID 2060322); details: NCI-H358 eGFP-delta133p53alpha fluorescence, 24 h; activation: active compounds read high; further: nearly all actives have a fitted effect of over 75% in size; further: potency means the concentration at half of the fitted maximal effect;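 on activation: cells pre-induced with doxycycline then dosed without doxycycline; series mostly up to about 56 µM; 0% = DMSO vehicle and 100% = reference activator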
# How it was run: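 NCI-H358 cells pre-induced 24 h with 10 ng/ml doxycycline for eGFP-delta133p53alpha, plated dox-free and exposed 24 h at 37C to titrated compounds. Fixed, Hoechst-stained; gated GFP peak intensity by laser scanning cytometry, normalized to DMSO (0%) and 57.5 uM 5-azacytidine (100%).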
# [2] = target: Retinaldehyde dehydrogenase 3 (Homo sapiens) (UniProt P47895); experiment: qHTS for Inhibitors of the Aldehyde Dehydrogenase Family (ALDH1A3) Validation screen (AID 2061312); further: nearly all actives have a fitted effect of over 45% in size; further: potency means the concentration at half of the fitted maximal effect
# [3] = target: Aldehyde dehydrogenase, mitochondrial (Homo sapiens) (UniProt P05091); experiment: qHTS for Inhibitors of the Aldehyde Dehydrogenase Family (ALDH2) Primary screen (AID 2061308);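 further: plate controls were vehicle for no effect and reference inhibitor for full effect; nearly all actives have a fitted effect of over 55% in size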
# [4] = target: Retinaldehyde dehydrogenase 3 (Homo sapiens) (UniProt P47895); experiment: qHTS for Inhibitors of the Aldehyde Dehydrogenase Family (ALDH1A3) Primary screen (AID 2061315); further: potency means the concentration at half of the fitted maximal effect
# [5] = BET inhibitor-based combinations targeting novel dependencies in MECOM-rearranged (r) AML: AML-191 cell line (AID 2202236; further: nearly all actives have a fitted effect of over 35% in size; further: potency means the concentration at half of the fitted maximal effect)
# How it was run: (§1)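 500 cells/well; 11-pt dose curve; 48 h, standard incubator; CellTiter-Glo luminescence after 15 min RT; DMSO/empty-well normalization; AUC plus Z-AUC (mean-centered within each line).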
# [6] = BET inhibitor-based combinations targeting novel dependencies in MECOM-rearranged (r) AML: OCI-AML3 cell line (AID 2202232); details: Potency: OCI-AML3 viability; further: nearly all actives have a fitted effect of over 35% in size; further: potency means the concentration at half of the fitted maximal effect
# How it was run: as §1
# [7] = BET inhibitor-based combinations targeting novel dependencies in MECOM-rearranged (r) AML: MV-4-11 cell line (AID 2202233); further: nearly all actives have a fitted effect of over 45% in size; further: potency means the concentration at half of the fitted maximal effect
# How it was run: (§2)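 Cells were plated at 500 per well and exposed to each drug across an 11-point dose range for 48 hr at standard incubator conditions. Viability was read by CellTiter-Glo luminescence, and activity was expressed as AUC and per-cell-line Z-transformed AUC.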
# [8] = BET inhibitor-based combinations targeting novel dependencies in MECOM-rearranged (r) AML: HNT-34 cell line (AID 2202234); further: nearly all actives have a fitted effect of over 35% in size; further: potency means the concentration at half of the fitted maximal effect
# How it was run: as §2
# [9] = BET inhibitor-based combinations targeting novel dependencies in MECOM-rearranged (r) AML: UCSD-AML1 cell line (AID 2202235);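 further: series mostly up to about 46 µM; plate controls were DMSO vehicle wells for no effect and blank wells for full effect; nearly all actives have a fitted effect of over 40% in size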
# How it was run: as §2
# [10] = target: Retinaldehyde dehydrogenase 3 (Homo sapiens) (UniProt P47895); experiment: qHTS for Inhibitors of the Aldehyde Dehydrogenase Family (ALDH1A3) Confirmatory screens (AID 2061311); further: potency means the concentration at half of the fitted maximal effect; nearly all actives have a fitted effect of over 60% in size
# [11] = BET inhibitor-based combinations targeting novel dependencies in MECOM-rearranged (r) AML: SET-2 cell line (AID 2202231); details: SET-2 AML cells viability, CellTiter-Glo luminescence, 48 h; viability: active compounds read low, concentration not given here; further: nearly all actives have a fitted effect of over 35% in size; further: potency means the concentration at half of the fitted maximal effect;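 on viability: plate controls were DMSO treated cells for no effect and wells without cells for full effect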
# How it was run: as §1
# [12] = BET inhibitor-based combinations targeting novel dependencies in MECOM-rearranged (r) AML: AML-194 cell line (AID 2202237; further: nearly all actives have a fitted effect of over 40% in size; further: potency means the concentration at half of the fitted maximal effect)
# How it was run: as §1
# [13] = target: Retinal dehydrogenase 2 (Homo sapiens) (UniProt O94788); experiment: qHTS for Inhibitors of the Aldehyde Dehydrogenase Family (ALDH1A2) Confirmation screens (AID 2061314); further: potency means the concentration at half of the fitted maximal effect; nearly all actives have a fitted effect of over 65% in size
# [14] = target: Aldehyde dehydrogenase 1A1 (Homo sapiens) (UniProt P00352); experiment: qHTS for Inhibitors of the Aldehyde Dehydrogenase Family (ALDH1A1) Confirmatory screens (AID 2061316); further: potency means the concentration at half of the fitted maximal effect; nearly all actives have a fitted effect of over 65% in size
# Cellular tumor antigen p53 (Homo sapiens), sequence (P04637 whole entry, looked up): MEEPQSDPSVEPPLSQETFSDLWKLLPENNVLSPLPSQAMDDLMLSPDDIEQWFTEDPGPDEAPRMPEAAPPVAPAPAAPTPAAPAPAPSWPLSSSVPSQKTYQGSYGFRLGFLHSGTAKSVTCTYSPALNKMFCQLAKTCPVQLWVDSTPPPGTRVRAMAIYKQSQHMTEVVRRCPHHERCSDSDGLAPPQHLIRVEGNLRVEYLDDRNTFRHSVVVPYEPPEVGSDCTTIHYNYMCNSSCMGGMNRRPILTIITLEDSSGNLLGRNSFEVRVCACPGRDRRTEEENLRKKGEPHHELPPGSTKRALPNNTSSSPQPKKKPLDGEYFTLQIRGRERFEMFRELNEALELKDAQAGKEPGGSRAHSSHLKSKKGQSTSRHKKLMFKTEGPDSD
compound,measurement,setting,value
C[N+]1(C)C2CCC1CC(OC(=O)c1c[nH]c3ccccc13)C2 (centres undefined),activation,[1],-13.4%
same,Potency,[2],inactive
C[C@H](Nc1ncnc2nc[nH]c12)c1nc2ccc(F)cc2c(=O)n1-c1ccccc1,activation,[1],11.6%
same,Potency,[3],inactive
same,Potency,[4],inactive
same,Potency,[5],5.25 µM (active)
Clc1ccc(N2C[C@H]3CC[C@@H](C2)N3)nn1,activation,[1],-0.333%
same,Potency,[4],inactive
CC(C)OC(=O)c1ccnc2cc(C(OCCN3CCCCC3)c3ccccc3Cl)sc12 (centres undefined),activation,[1],-11.2%
same,Potency,[4],inactive
CCOC(=O)Nc1ccc(NCc2ccc(F)cc2)cc1N,activation,[1],-10.3% and -0.955%
same,Potency,[3],inactive
same,Potency,[6],inactive
same,Potency,[7],inactive
same,Potency,[8],inactive
same,Potency,[9],inactive
FC(F)(F)c1ccc(N2CCNCC2)nc1Cl,activation,[1],-26.3%
same,Potency,[2],inactive
same,Potency,[4],inactive
CN(N=O)c1ccc(O)c(O)c1,activation,[1],-30.1%
same,Potency,[10],12.7 µM (active)
Clc1ccccc1C(c1ccccc1)(c1ccccc1)n1cccn1,activation,[1],8.55%
same,viability,[11],90.1%
same,Potency,[6],inactive
same,Potency,[12],inactive
C#C[C@]1(O)C=C[C@H]2[C@@H]3CCC4=CC(=O)CC[C@@H]4[C@H]3CC[C@@]21CC,activation,[1],10.7%
same,viability,[11],95.4%
same,Potency,[7],18.6 µM (active)
same,Potency,[5],inactive
same,Potency,[12],inactive
C[C@]12CC[C@@H]3c4ccc(OC(=O)N(CCCl)CCCl)cc4CC[C@H]3[C@@H]1CC[C@@H]2OP(=O)(O)O,activation,[1],-2.49% and -2.33%
same,Potency,[4],inactive
same,viability,[11],112%
same,Potency,[6],inactive
same,Potency,[7],inactive
same,Potency,[8],inactive
same,Potency,[5],inactive
same,Potency,[12],inactive
c1cncc(OC[C@@H]2CCN2)c1,activation,[1],-4.3%
same,Potency,[4],inactive
CNc1ccc2oc(C[C@H]3O[C@@]4(CC[C@H]3C)O[C@H](C(C)C(=O)c3ccc[nH]3)[C@H](C)C[C@H]4C)nc2c1C(=O)O (some centres undefined),Potency,[1],19 µM (active)
same,Potency,[2],14.1 µM (active)
same,Potency,[4],11.2 µM (active)
C[N+](C)(C)CC#CCN1CCCC1=O,activation,[1],-31.7%
same,Potency,[2],inactive
CN[C@@H]1C[C@H]2O[C@@](C)([C@@H]1OC)n1c3ccccc3c3c4c(c5c6ccccc6n2c5c31)C(=O)NC4,Potency,[1],0.426 µM (active)
same,Potency,[3],inactive
same,Potency,[4],inactive
same,Potency,[6],0.0833 µM (active)
same,Potency,[12],0.0332 µM (active)
CCOC(=O)c1c(C(C#N)=CN)c2ccc(Cl)c(Cl)c2n1C,activation,[1],-1.37%
same,viability,[11],114%
same,Potency,[6],inactive
same,Potency,[8],inactive
same,Potency,[9],inactive
C[C@]12Cc3cn[nH]c3C[C@@H]1CC[C@@H]1[C@@H]2CC[C@@]2(C)[C@H]1CC[C@]2(C)O,activation,[1],-21.8%
same,viability,[11],57.3%
same,Potency,[6],inactive
same,Potency,[9],inactive
same,Potency,[5],inactive
same,Potency,[12],inactive
CN1C(=O)[C@]23CC4C(C)(C)[C@@]5(C[C@@]41CN2CC[C@@]3(C)O)C(=O)Nc1c5ccc2c1OC=CC(C)(C)O2 (some centres undefined),activation,[1],-19.1%
same,Potency,[4],inactive
CN1CC[C@@]2(C)c3cc(O)ccc3N(C)C12 (some centres undefined),activation,[1],-31.1%
same,Potency,[10],10.1 µM (active)
same,Potency,[13],4.49 µM (active)
C[C@@H]1CC[C@H]2[C@@H](C)C(=O)O[C@@H]3O[C@@]4(C)CC[C@@H]1[C@]32OO4,activation,[1],0%
same,viability,[11],93.5%
same,Potency,[6],1.18 µM (active)
same,Potency,[8],14.8 µM (active)
same,Potency,[9],inactive
same,Potency,[12],inactive
CN[C@@H]1Cc2cccc3[nH]c(=O)n(c23)C1,activation,[1],31.7%
same,viability,[11],120%
same,Potency,[7],inactive
same,Potency,[8],inactive
same,Potency,[9],inactive
same,Potency,[5],inactive
same,Potency,[12],inactive
O=S(=O)(F)Cc1ccccc1,activation,[1],5.78%
same,viability,[11],112%
same,Potency,[6],inactive
same,Potency,[8],inactive
same,Potency,[9],inactive
same,Potency,[12],inactive
CC(=O)OCC1=C(C(=O)O)N2C(=O)[C@@H](N)[C@H]2SC1,activation,[1],19.8% and -5.67%
same,Potency,[4],inactive
O=c1[nH]c2ccccc2n1C1CCN(Cc2ccc(-c3[nH]c4cc5ncnc5cc4nc3-c3ccccc3)cc2)CC1,activation,[1],5.59%
same,viability,[11],104%
same,Potency,[6],9.34 µM (active)
same,Potency,[7],14.8 µM (active)
same,Potency,[12],20.9 µM (active)
O=C(C[C@@H]1NCCC[C@H]1O)Cn1cnc2ccccc2c1=O,Potency,[1],0.239 µM (active)
same,Potency,[4],inactive
COc1ccc2c(c[n+](C)c3c4cc5c(cc4ccc23)OCO5)c1OC,Potency,[1],43.2 µM (active)
same,Potency,[10],7.12 µM (active)
same,Potency,[14],6.34 µM (active)
same,Potency,[6],5.9 µM (active)
Fc1ccc(C(OCCN2CCN(CCCc3ccccc3)CC2)c2ccc(F)cc2)cc1,activation,[1],0.57% and -55.2%
same,Potency,[11],23.5 µM (active)
same,Potency,[7],10.5 µM (active)
same,Potency,[5],18.6 µM (active)
C=C1[C@@]23C(=O)O[C@H](C)[C@]24O[C@@]2(C(=C)[C@]5(C=CC(=O)OC5(C)C)CC[C@]32C)[C@H](O)[C@@]1(C)OC4=O,activation,[1],13%
same,Potency,[4],inactive
c1ccc2c(CN3CCNCC3)cccc2c1,activation,[1],12.1%
same,viability,[11],115%
same,Potency,[8],inactive
same,Potency,[5],inactive
same,Potency,[12],inactive
